Results filed as inconclusive are left out. The source made the active and inactive calls. Unless noted, the call rests on the fitted dose curve; in most records, active means well fitted curve in the direction sought with a large enough effect in the repeat runs; inconclusive means weak or mixed curves; inactive means no such curve, though single readings can be large; an effect the other way counts as inactive or inconclusive.
Legend:
[1] = qHTS assay to identify small molecule antagonists of the thyroid receptor (TR) signaling pathway - cell viability counter screen (AID 743064); further: nearly all actives have a fitted effect of over 50% in size
How it was run: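 Fluorescence from CellTiter-Fluor, added after 23.5 h exposure at 37 °C, reported viability of GH3.TRE-Luc cells co-treated with compound and 1 nM T3. Measured in the same wells as the luciferase TR readout.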

[2] = qHTS assay to identify small molecule antagonists of the thyroid receptor (TR) signaling pathway (AID 743065); further: series mostly up to about 70 µM; nearly all actives have a fitted effect of over 55% in size
How it was run: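 GH3.TRE-Luc rat pituitary cells carrying two TR response elements driving luciferase were plated for 4 h, given compound plus 1 nM T3 (final), and incubated 23.5 h at 37 C. ONE-Glo luminescence measured reporter inhibition; CellTiter-Fluor fluorescence tracked cytotoxicity.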

[3] = tested on: thyroid hormone receptor (rat, GH3 cells); experiment: qHTS assay to identify small molecule agonists of the thyroid receptor (TR) signaling pathway (AID 743066; calls by dose curve)
[4] = biological target: Estrogen receptor (Homo sapiens) (UniProt P03372); experiment: qHTS assay to identify small molecule antagonists of the estrogen receptor alpha (ER-alpha) signaling pathway (AID 743069; active means well fitted curve in the direction sought with a large enough effect in the signal ratio in the repeat runs, not every such curve was filed as active; the % refers to the signal ratio)
How it was run: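 HEK293 cells stably carrying an ER-alpha-UAS-bla beta-lactamase reporter were pre-cultured overnight in 2% charcoal-stripped FBS medium. Test compounds in DMSO were added together with 17beta-estradiol for 18 hr at 37C. Read-out was fluorescence after 2 hr with LiveBLAzer B/G FRET substrate at room temperature.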

[5] = qHTS assay to identify small molecule antagonists of the estrogen receptor alpha (ER-alpha) signaling pathway - cell viability counter screen (AID 743074; calls by dose curve; further: nearly all actives have a fitted effect of over 45% in size)
[6] = biological target: Estrogen receptor (Homo sapiens) (UniProt P03372); experiment: qHTS assay to identify small molecule agonists of the estrogen receptor alpha (ER-alpha) signaling pathway (AID 743075; calls by dose curve)
[7] = biological target: Estrogen receptor (Homo sapiens) (UniProt P03372); experiment: qHTS assay to identify small molecule agonists of the estrogen receptor alpha (ER-alpha) signaling pathway using the BG1 cell line (AID 743079); further: nearly all actives have a fitted effect of over 20% in size
[8] = qHTS assay to identify small molecule antagonists of the estrogen receptor alpha (ER-alpha) signaling pathway using the BG1 cell line (AID 743080; calls by dose curve;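 further: BG1 cells stimulated with 17beta-estradiol alongside compound; series mostly up to about 70 µM; nearly all actives have a fitted effect of over 25% in size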)
How it was run: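 Luminescence from a 4×ERE-luciferase reporter in BG1-Luc-4E2 cells served as read-out. Cells, pre-cultured 5 days in stripped-serum phenol-red-free medium, were exposed to compound with 17beta-estradiol co-stimulation for 21.5 h at 37 C.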

[9] = qHTS assay to identify small molecule antagonists of the estrogen receptor alpha (ER-alpha) signaling pathway using the BG1 cell line - cell viability counter screen (AID 743081);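 further: compound given together with 17beta-estradiol as the ER stimulus; series mostly up to about 70 µM; nearly all actives have a fitted effect of over 45% in size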
Aromatase (Homo sapiens) = Aromatase (Homo sapiens) (UniProt P11511); experiment: qHTS assay to identify aromatase inhibitors (AID 743083); further: series mostly up to about 70 µM; nearly all actives have a fitted effect of over 55% in size
[10] = qHTS assay to identify aromatase inhibitors - cell viability counter screen (AID 743084);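 further: cells stimulated with testosterone during compound exposure; nearly all actives have a fitted effect of over 55% in size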
[11] = qHTS assay to identify small molecule that activate the aryl hydrocarbon receptor (AhR) signaling pathway - cell viability counter screen (AID 743086);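 further: HepG2 liver cells carrying the AhR DRE luciferase reporter; series mostly up to about 70 µM; nearly all actives have a fitted effect of over 45% in size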
How it was run: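 HepG2-AhR-luc (HG2L7.5c1) cells, 4000/well, were preincubated 5 h at 37C, exposed to compound in qHTS format for 24 hr at 37C, then given CellTiter-Fluor for 30 min; viability was read as fluorescence in the reporter wells.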

[12] = biological target: Peroxisome proliferator-activated receptor gamma (Homo sapiens) (UniProt P37231); experiment: qHTS assay to identify small molecule agonists of the peroxisome proliferator-activated receptor gamma (PPARg) signaling pathway (AID 743094; active means well fitted activation curve with a large enough effect in the signal ratio in the repeat runs, not every such curve was filed as active; the % refers to the signal ratio)
How it was run: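 Stably transfected HEK293H cells (GeneBLAzer PPARg UAS-bla) were incubated with test substances for 17 h at 37C after a 5 h pre-incubation; beta-lactamase activity was then detected by FRET substrate fluorescence.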

[13] = qHTS assay to identify small molecule antagonists of the peroxisome proliferator-activated receptor gamma (PPARg) signaling pathway - cell viability counter screen (AID 743194); further: nearly all actives have a fitted effect of over 55% in size
How it was run: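 PPARg-UAS-bla HEK293H cells were plated, rested 5 h at 37 C, then treated with compounds plus rosiglitazone (50 nM final) for 17 h at 37 C; viability was then read by CellTiter-Glo luminescence after 30 min at room temperature.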

[14] = qHTS assay for small molecule agonists of the antioxidant response element (ARE) signaling pathway (AID 743202; active means well fitted activation curve with a large enough effect in the signal ratio in the repeat runs, not every such curve was filed as active; the % refers to the signal ratio)
How it was run: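 Read-out: LiveBLAzer B/G FRET substrate fluorescence after 2 h at room temperature, following 16 h compound treatment at 37 C of HepG2 cells carrying an ARE-driven beta-lactamase reporter.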

[15] = qHTS assay for small molecule activators of the heat shock response signaling pathway - cell viability counter screen (AID 743209); further: nearly all actives have a fitted effect of over 50% in size
How it was run: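 Quantitative HTS format, Tox21 10K library. HeLa cells carrying an HSE-driven beta-lactamase reporter were treated 5 h at 37 C, then assessed for viability by CellTiter-Glo luminescence.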

[16] = qHTS assay for small molecule activators of the heat shock response signaling pathway (AID 743210; active means well fitted activation curve with a large enough effect in the signal ratio in the repeat runs, with a control signal flat, not every such curve was filed as active; the % refers to the signal ratio; further: series mostly up to about 63 µM)
How it was run: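 HSE-bla HeLa cells (beta-lactamase reporter under heat shock response elements) were exposed to compounds for 5 h at 37 C, then loaded with LiveBLAzer B/G FRET substrate for 2.5 h at room temperature before fluorescence reading.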

[17] = biological target: Aryl hydrocarbon receptor (Homo sapiens) (UniProt P35869); experiment: qHTS assay to identify small molecule that activate the aryl hydrocarbon receptor (AhR) signaling pathway (AID 743085);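 further: HG2L7.5c1 human HepG2 liver cells with stably integrated DRE-driven firefly reporter; series mostly up to about 70 µM; nearly all actives have a fitted effect of over 15% in size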
How it was run: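 Cell line HG2L7.5c1 (human hepatoma, 20× DRE-luc). Plated, 5 h 37C, compound/DMSO added, 24 h 37C. CellTiter-Fluor 30 min 37C → fluorescence; then ONE-Glo 30 min RT → luminescence.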

[18] = biological target: Peroxisome proliferator-activated receptor gamma (Homo sapiens) (UniProt P37231); experiment: qHTS assay to identify small molecule antagonists of the peroxisome proliferator-activated receptor gamma (PPARg) signaling pathway (AID 743191; calls by dose curve; further: series mostly up to about 63 µM; nearly all actives have a fitted effect of over 30% in size)
How it was run: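 GeneBLAzer PPARg UAS-bla HEK293H cells carrying a UAS-driven beta-lactamase reporter were plated at 3000 cells/well, preincubated 5 h at 37C, then given compound for 17 h at 37C; LiveBLAzer B/G FRET substrate was read after 1 h at room temperature.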

[19] = qHTS assay for small molecule agonists of the antioxidant response element (ARE) signaling pathway - cell viability counter screen (AID 743203; calls by dose curve; further: nearly all actives have a fitted effect of over 55% in size)
How it was run: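 Cells (ARE-bla HepG2, 2,000/well) receive DMSO-dissolved compounds after a 5 hrs rest. Plates incubate 16 hrs at 37C/5% CO2. CellTiter-Glo luminescence is then recorded after 30 min at room temperature.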

Measured: Potency

Peroxisome proliferator-activated receptor gamma (Homo sapiens), sequence (P37231 whole entry, looked up): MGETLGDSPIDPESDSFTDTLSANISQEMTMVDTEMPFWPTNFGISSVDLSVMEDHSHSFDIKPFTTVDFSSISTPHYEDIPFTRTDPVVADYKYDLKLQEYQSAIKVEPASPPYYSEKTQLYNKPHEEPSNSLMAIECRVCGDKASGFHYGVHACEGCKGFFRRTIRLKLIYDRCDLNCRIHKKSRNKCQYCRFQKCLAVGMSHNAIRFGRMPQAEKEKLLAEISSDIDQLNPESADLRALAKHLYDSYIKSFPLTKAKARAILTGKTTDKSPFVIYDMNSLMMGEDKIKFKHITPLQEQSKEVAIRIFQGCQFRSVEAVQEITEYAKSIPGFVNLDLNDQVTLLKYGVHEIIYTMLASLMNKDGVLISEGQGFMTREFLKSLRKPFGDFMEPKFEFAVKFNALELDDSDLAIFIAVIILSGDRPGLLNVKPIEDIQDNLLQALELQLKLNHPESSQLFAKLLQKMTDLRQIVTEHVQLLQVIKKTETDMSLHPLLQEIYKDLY
Estrogen receptor (Homo sapiens), sequence (P03372 whole entry, looked up): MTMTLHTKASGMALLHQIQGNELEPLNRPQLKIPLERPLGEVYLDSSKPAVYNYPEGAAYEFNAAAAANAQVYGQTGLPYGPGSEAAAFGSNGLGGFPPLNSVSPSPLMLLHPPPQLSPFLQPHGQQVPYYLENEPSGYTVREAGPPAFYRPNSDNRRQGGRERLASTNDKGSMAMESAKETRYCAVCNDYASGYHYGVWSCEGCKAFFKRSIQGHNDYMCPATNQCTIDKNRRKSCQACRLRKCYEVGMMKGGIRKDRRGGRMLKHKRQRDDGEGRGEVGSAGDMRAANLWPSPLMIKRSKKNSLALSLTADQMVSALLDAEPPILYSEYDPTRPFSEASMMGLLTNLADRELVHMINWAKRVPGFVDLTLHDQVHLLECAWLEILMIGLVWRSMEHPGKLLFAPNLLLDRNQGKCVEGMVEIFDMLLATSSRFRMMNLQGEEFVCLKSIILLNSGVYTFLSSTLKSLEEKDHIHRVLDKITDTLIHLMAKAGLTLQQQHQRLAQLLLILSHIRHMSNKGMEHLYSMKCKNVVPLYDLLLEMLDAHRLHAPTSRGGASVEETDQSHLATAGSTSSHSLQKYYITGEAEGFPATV
Aryl hydrocarbon receptor (Homo sapiens), sequence (P35869 whole entry, looked up): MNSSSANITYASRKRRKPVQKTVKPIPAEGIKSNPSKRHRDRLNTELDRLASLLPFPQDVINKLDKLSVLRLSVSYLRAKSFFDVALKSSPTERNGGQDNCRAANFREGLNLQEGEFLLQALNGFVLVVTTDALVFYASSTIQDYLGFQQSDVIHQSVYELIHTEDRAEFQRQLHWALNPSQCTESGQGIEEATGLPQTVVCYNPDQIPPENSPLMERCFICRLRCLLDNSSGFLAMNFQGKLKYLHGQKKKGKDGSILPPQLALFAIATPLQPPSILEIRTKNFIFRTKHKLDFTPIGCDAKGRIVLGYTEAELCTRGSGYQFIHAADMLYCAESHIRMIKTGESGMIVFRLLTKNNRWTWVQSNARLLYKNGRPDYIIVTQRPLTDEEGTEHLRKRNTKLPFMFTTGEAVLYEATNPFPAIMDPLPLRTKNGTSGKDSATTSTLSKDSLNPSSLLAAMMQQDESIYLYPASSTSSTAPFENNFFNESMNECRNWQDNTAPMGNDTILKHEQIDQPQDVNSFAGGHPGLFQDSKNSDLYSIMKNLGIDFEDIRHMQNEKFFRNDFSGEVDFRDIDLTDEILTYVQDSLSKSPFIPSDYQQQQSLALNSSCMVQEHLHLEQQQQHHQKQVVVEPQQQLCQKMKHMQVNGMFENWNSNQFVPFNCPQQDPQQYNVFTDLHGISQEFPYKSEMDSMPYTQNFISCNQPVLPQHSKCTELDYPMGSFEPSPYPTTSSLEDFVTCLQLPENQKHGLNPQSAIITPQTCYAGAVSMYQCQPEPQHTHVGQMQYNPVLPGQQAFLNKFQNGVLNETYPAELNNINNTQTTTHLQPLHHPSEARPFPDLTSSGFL
Aromatase (Homo sapiens), sequence (P11511 whole entry, looked up): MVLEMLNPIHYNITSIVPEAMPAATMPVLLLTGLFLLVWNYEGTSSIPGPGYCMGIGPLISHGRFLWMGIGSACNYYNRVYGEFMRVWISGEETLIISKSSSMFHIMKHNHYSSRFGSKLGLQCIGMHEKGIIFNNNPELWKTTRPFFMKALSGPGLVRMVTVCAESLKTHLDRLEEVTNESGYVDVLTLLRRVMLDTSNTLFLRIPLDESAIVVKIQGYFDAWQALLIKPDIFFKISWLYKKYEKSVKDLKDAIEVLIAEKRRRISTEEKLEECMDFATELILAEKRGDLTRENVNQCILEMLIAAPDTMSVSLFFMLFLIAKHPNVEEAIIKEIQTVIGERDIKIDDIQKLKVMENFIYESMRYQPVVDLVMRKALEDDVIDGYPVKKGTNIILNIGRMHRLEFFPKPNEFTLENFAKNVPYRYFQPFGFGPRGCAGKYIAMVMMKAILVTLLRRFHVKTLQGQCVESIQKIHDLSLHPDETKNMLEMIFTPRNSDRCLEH

CCCCC/C=C/CC1CC(=O)OC1=O (configuration not stated)
not listed: [17] | [18] | [19]
inactive: all other assays above

CCN(CC)C(=O)Nc1ccc(OCC(O)CNC(C)(C)C)c(C(C)=O)c1 (configuration not stated)
inactive: all assays above

COC(=O)c1cccc(C(=O)OC)c1
not listed: [8] | [15] | [17]
inactive: all other assays above

CC(=O)OCCOCCOCCOC(C)=O
not listed: [8]
inactive: all other assays above

CCn1cc(C(=O)O)c(=O)c2cc(F)c(N3CCNC(C)C3)c(F)c21 (configuration not stated)
not listed: [8] | [17] | [18]
inactive: all other assays above

NC(N)=Nc1nc(CSCC/C(N)=N/S(N)(=O)=O)cs1
not listed: [8] | [17]
inactive: all other assays above

Cc1cccc(O)c1C
not listed: [17]
inactive: all other assays above

C=CC(=O)OCCCCCCCC
not listed: [8]
inactive: all other assays above

C=C(C)C1CC=C(C)C(OC(C)=O)C1 (configuration not stated)
inactive: all assays above

C=C(C)C(=O)O
not listed: [15] | [17] | [18]
inactive: all other assays above

c1ccc2c(c1)CCCC2C1=NCCN1 (configuration not stated)
inactive: all assays above

Nc1nc2ccccc2[nH]1
not listed: [17]
inactive: all other assays above

CCCNC(C)C(=O)Nc1ccccc1C (configuration not stated)
inactive: all assays above

— PubChem BioAssay (Tox21)
